# Measured values taken from PubChem BioAssay (NCATS).
# Inconclusive results are not listed. Values without a mark were called inactive. The source made the active and inactive calls. The call rests on the fitted dose curve; in most records, active means well fitted cell-killing curve with a large enough effect; inconclusive means small, poorly fitted or top-dose-only effect; inactive means no such curve, though single readings can be large or run the other way.
# Test: qHTS of pediatric cancer cell lines to identify multiple opportunities for drug repurposing: Confirmatory screen for Rh41 cells (AID 1347123);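 further: 48 h compound exposure; nearly all actives have a fitted effect of over 60% in size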
# Conditions: Rh41 rhabdomyosarcoma cells, viability/cytotoxicity qHTS; series mostly up to 45.9 µM; activity change, negative = cytotoxic: at the top concentration
# Text: Drug repurposing or repositioning has been offered as a strategy for drug development in oncology programs. This approach has special potential for childhood cancers and other rare or orphan diseases, where the expected return on new drug development has been a disincentive to pharmaceuticals.
# In this project we exploit the poly-pharmacology of drugs to discover new indications via phenotypic screening of a panel of 19 well-characterized cell lines derived from solid tumors seen in children and adolescents. The goal is to identify approved drugs with previously unrecognized anticancer properties that has the potential to reveal new mechanisms and biological processes involved in carcinogenesis or drug resistance. We employed a titration-based paradigm (quantitative high-throughput screening or qHTS), where all compounds were tested at multiple concentrations for their effect on cell viability. Concentration-response curves (CRCs) were derived directly from the primary screen, and both potency and efficacy values were used to identify compounds with robust bioactivity profiles. We screened the NIH Chemical Genomics Center (NCGC) Pharmaceutical Collection (NPC) and Mechanism Interrogation Plate (MIPE) small molecule collections of approved and investigational compounds against these cell lines; and measured metabolically active cells after 48 hours of compound treatment as a proxy for cell viability.
# Assay Submitter: Nathalia J. Martinez, National Center for Advancing Translational Sciences, National Institutes of Health, Rockville, MD, USA; email: natalia.martinez@nih.gov
# [1] Shen, M et al. Quantitative high-throughput phenotypic screening of pediatric cancer cell lines identifies multiple opportunities for drug repurposing. Oncotarget 2017 Dec 19;9(4):4758-4772. PMID 29435139.
# The cells were obtained from University of North Carolina (UNC), Pediatric Preclinical Testing Program (PPT), and Coriell Institute (CI).
# qHTS cell viability assay:
# Cells were assayed in growth media at a density of 500-1,000 cells/well. Five microliters of cells were dispensed into 1,536-well, white, solid-bottom, TC-treated plates (Greiner Bio One) using a multidrop dispenser and incubated at 37 degrees C, 5% CO2, under a humidified atmosphere for 5 hours. Twenty-three nanoliters of compounds and controls (neutral control DMSO or positive control bortezomib at final concentration of 2.3 µM) were subsequently transferred by Kalypsys pintool. For primary screens, the MIPE collection was tested at 11-point dilutions (final concentrations range from 0.78 nM to 46 µM) and the NPC collection at 8-point dilutions (final concentrations range from 0.59 nM to 46 µM). Compounds tested in follow-up screens were assayed at 11-point dilutions. Cells were incubated for 48 hours, followed by addition of 3 µL of CellTiter-Glo (Promega). After a 15 min incubation at room temperature, samples were analyzed for luminescence intensity using a ViewLux High-throughput CCD imager equipped with clear filters.
# Potency means the concentration at half of the fitted maximal effect.
SMILES,Potency,"activity change, negative = cytotoxic"
CCCCCCCCCCCC[N+](C)(C)CCOc1ccccc1,7370 nM (active),
COC(=O)C1=CCCN(C)C1,,19.5%
CC[n+]1c(-c2ccccc2)c2cc(N)ccc2c2ccc(N)cc21,1650 nM (active),
CCCCCCCCC(=O)NCc1ccc(O)c(OC)c1,,-36.1%
COc1ccc2c(C(=O)c3ccc(Cl)cc3)c(C)n(CC(=O)O)c2c1,,-6.71%
CC1Sc2c(C(=O)O)c(=O)c3cc(F)c(N4CCNCC4)cc3n21 (configuration not stated),,-1.44%
O=C(O)Cc1ccccc1,,0.0464%
Cc1ccc([N+](=O)[O-])[c]2c1[O][Hg]2,233 nM (active),
CN(C)C(=S)SSC(=S)N(C)C,233 nM (active),
ClC1=C(Cl)C2(Cl)C(CBr)CC1(Cl)C2(Cl)Cl (configuration not stated),,-10.7%
CCc1ccc(C2CCNCC2)cc1,,-7.3%
COc1ccc(C(=O)N2CCCC2=O)cc1,,2.01%
